Screening results deposited in PubChem by SRMLSC.
Autofluor 339: intrinsic fluorescence of library compounds, ex339/em460 – biochemical, MLSMR library, data from DPM-DC assay, artefact control, profiling panel | actives 5.5% (n = 65,000) | compound autofluorescence, ex339/em460 nm, NADH buffer; stronger effect = higher value; 1 = no-compound wells, NADH background | AID 709 | fluorescence fold increase at 10 µM;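 active = at 10 µM, mean starting fluorescence two-fold or more over control wells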;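 note: signal is the first read of a kinetic run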
NADH coupling: blocks coupling enzymes of NAD/NADH assays; IC50, µM (titrated, usually from 10 µM), inactives show at the top dose inhibition; actives 0.02% (n = 65,000); coupled PK/LDH NADH assays, four targets; AID 774;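 active = single-dose screening hits from any of four coupled enzyme assays that gave an IC50 when retested across doses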;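 note: the DPM-DC format reads NADH fluorescence rather than 340 nm absorbance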
Spn PMK inh: blocks S. pneumoniae phosphomevalonate kinase | AID 539 | purified PMK, PK/LDH-coupled NADH absorbance 340 nm | inhibition, % at 10 µM | actives 0.49% (n = 65,000);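 active = top-ranked compounds by inhibition in the single 10 µM screen, taking a fixed number of the strongest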;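 note: 0% = full reaction with DMSO carrier and 100% = background rate without enzyme reaction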
DPM-DC inhibit: inhibitors of Streptococcus pneumoniae diphosphomevalonate decarboxylase; actives 0.49% (n = 65,000); purified DPM-DC, PK/LDH coupled NADH fluorescence; calls only at 10 µM;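 active = the 320 compounds with the highest percent inhibition in the single-dose primary screen, excluding strongly autofluorescent ones, cut at about 32% in these data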;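 note: kinetic rate of NADH fluorescence loss reporting ADP formed by the decarboxylase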
A340 absorber: absorbance at 340 nm. compound absorbance at 340 nm, fold over control. fold change at 10 µM. 65,000 tested, under 10 active. AID 708;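 active = at 10 µM dose, initial 340 nm absorbance at least 2 fold that of control wells; inactive = change under 2 fold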;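 note: initial absorbance extrapolated from kinetic A340 decline of NADH oxidation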
Spn MK inh: S. pneumoniae mevalonate kinase inhibition; purified MK, PK/LDH-coupled NADH absorbance 340 nm; inhibition, % at 10 µM; actives 0.48% (n = 65,000); AID 555;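 active = ranked among the strongest by inhibition in the single 10 µM screen, a fixed top-ranked set picked for dose follow-up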
* hit, by the source's call; i = inactive; . = not tested or not shown; + = active, no number. Most compounds without a hit are left out; they make up all but 6.3% or so of the library.

SMILES	Autofluor 339	NADH coupling	Spn PMK inh	DPM-DC inhibit	A340 absorber	Spn MK inh
Cc1c(C(=O)NCc2cccnc2)oc2ccc(S(=O)(=O)N3CCCCCC3)cc12	1.1	4%	0	i	1	10
O=C(CN1CCC2(CC1)OCCO2)c1ccc2cc[nH]c2c1	3.2*	10%	13	i	1.1	0
COc1ccc(C(=O)Nc2ccc(N3CCN(c4ccc(OC)cc4)CC3)c(C#N)c2)cc1	5.1*	11%	14	.	1	7
CC1CCc2cc(F)cc3c(O)c(C(=O)Nc4cnccn4)c(=O)n1c23 (configuration not stated)	1.1	3%	4	i	0.99	4
COc1ccc(-c2cc(C(F)(F)F)n3nc(C(=O)O)nc3n2)cc1	2.9*	11%	16	i	1.1	9
COc1ccc(-n2cnnc2SCc2csc(-c3ccccc3)n2)cc1	1.1	1%	0	i	1	3
COc1nc(-c2ccc(C)cc2)ccc1-c1noc(-c2cccnc2)n1	3.5*	8%	15	.	1	0
CC1CCc2cccc3c2N1c1cc(C#N)c(C#N)cc1O3 (configuration not stated)	1.4	11%	9	i	1	8
O=c1c(-c2ccccc2)c(O)c2cccc3c2n1CCC3	1.4	62%	66*	+	1.1	43*
CCOC(=O)c1oc2nc3c(cc2c1N)COC(C)(C)C3	2.8*	13%	6	i	1.1	11
Cc1ccc2cc(C(c3nnnn3C(C)(C)C)N3CCCC3)c(=O)[nH]c2c1C (configuration not stated)	1.4	7%	7	i	1	8
O=C1CCCC2=C1C1(CCCC1)N=C(Nc1nc3ccccc3s1)N2	2*	6%	3	i	1	3
Cc1nc2c(C)cccn2c1/C(O)=C1\C(=O)C(=O)N(CCN(C)C)C1c1ccncc1 (configuration not stated)	1.1	6%	10	i	1.1	9
Cn1c(=O)oc2cc(S(=O)(=O)NC(Cc3ccccc3)C(=O)N3CCCCC3)ccc21 (configuration not stated)	1.1	1%	0	i	1	3
CCSc1nc(N2CCOCC2)c2c(c1C#N)CCCC2	1.1	7%	4	i	0.99	7
Cc1c(C(=O)N2CCN(c3ccc(C(F)(F)F)cn3)CC2)oc2ccccc12	1.1	5%	9	i	1	6
Clc1ccc(Cn2ncc3c(N4CCOCC4)ncnc32)cc1	1.1	4%	6	i	1	5
COc1cccc2cc(-c3cn4cccc(C)c4n3)c(=O)oc12	1.7	0%	0	i	1.1	0
Cc1ccc(OCn2c(=O)sc3ccccc32)cc1	1.1	7%	3	i	1.1	17
COc1ccccc1-c1nc(C(N)=O)c2[nH]c(=O)n(-c3cccc(C)c3)c2n1	3.9*	23%	12	+	1	3
CNC(=O)CSc1nnc(-c2cc3c(C)nn(-c4ccccc4)c3s2)n1C	1.1	3%	12	i	1	13
Cn1c(N)c(C(=O)COC(=O)C2(c3cccc(F)c3)CCCC2)c(=O)n(C)c1=O	1.2	2%	5	i	1	0
CCOC(=O)C1CCN(C(=O)CN(c2ccc(OC)c(OC)c2)S(=O)(=O)c2ccccc2)CC1	1.1	27%	2	i	1	71*
COc1ccc(N2CC(C)Cn3c2nc2c3c(=O)[nH]c(=O)n2C)cc1 (configuration not stated)	1.1	7%	11	i	1	10
CCOC(=O)c1[nH]c2cc3c(cc2c1NC(=O)CN1CC(C)CC(C)C1)OCO3 (configuration not stated)	2.4*	4%	4	.	1.1	4
SMILES	Autofluor 339	NADH coupling	Spn PMK inh	DPM-DC inhibit	A340 absorber	Spn MK inh
C=CCOC(=O)C1=C(C)NC(SCC(=O)Nc2ccc(C)c(Cl)c2)=C(C#N)C1c1ccco1 (configuration not stated)	2.3*	4%	7	.	1.1	0
Cc1ccccc1Cn1nc(C)c(NC(=O)c2cc3nc(-c4ccco4)cc(C(F)(F)F)n3n2)c1C	1.8	12%	12	i	1.1	11
CCN(CC)C(=O)CN1CCN(c2ccccc2F)CC1	1.1	23%	0	i	1.1	68*
N#Cc1nc(COc2ccccc2)oc1NCCN1CCOCC1	1.1	4%	17	i	1	5
COc1ccc(NC(=O)N(C2CCCCC2)C(C)c2ccco2)c(OC)c1 (configuration not stated)	1	10%	26*	i	0.99	3
CCCCN(CC)S(=O)(=O)N1CCC(C(=O)NCc2ccc(F)cc2)CC1	1	3%	15	i	0.98	3
COc1cccc(C2/C(=C(\O)c3ccc(OC)c(OC)c3)C(=O)C(=O)N2c2cc(C)on2)c1 (configuration not stated)	1	4%	6	i	1.1	4
CCOc1cccc2cc(-c3nnc(-c4ccccc4)o3)c(=O)oc12	1.4	8%	13	i	1.1	6
CCN1CCCC1CN(Cc1cc2cc(OC)ccc2[nH]c1=O)C(=O)NCc1ccccc1 (configuration not stated)	4.3*	8%	13	.	1.1	3
CC(=O)Nn1cc2c(c1-c1ccccc1)c(=O)n(C)c(=O)n2C	1.7	7%	7	i	1	1
CCN1CC=C2C(C#N)=C(N)C(C#N)(C#N)C(c3cc(Cl)ccc3Cl)C2C1 (configuration not stated)	2.9*	12%	12	i	1	3
CC(=O)Nc1nonc1-c1nc2ccccc2n1CCC(C)C	1.2	5%	6	i	1	0
O=C(O)c1cc2c([nH]c1=O)CCCC2	2.3*	4%	11	.	1	6
Cc1ccc(-c2nnn(CC(=O)N(CC(=O)NC3CCCCC3)c3cnc4ccccc4c3)n2)o1	1.2	3%	4	i	0.98	13
CCOCCCNC(=O)c1cc2c(-c3ccc(Cl)cc3)nn(C)c2s1	2.1*	8%	7	.	1.1	8
CCOC(=O)CSc1nnc(-c2nnc(SCC(=O)OCC)n2CC)n1CC	0.96	6%	12	i	1	1
COC(=O)c1ccc2c(c1)N(Cc1nc(-c3cccc(Cl)c3)oc1C)C(=O)C1CCCN21 (configuration not stated)	2*	2%	7	i	1	0
O=c1[nH]c(NCCCO)nc2c1C1(CCCC1)Cc1ccccc1-2	2.1*	11%	13	.	1.1	8
CCOC(=O)c1c(N)n(CCOC(=O)c2cccs2)c2nc3ccccc3nc12	3.7*	9%	9	.	1.1	8
CC(C)COc1ccc(-c2nnc(-c3ccncc3)o2)cc1	2.4*	16%	18	i	1.1	10
COCCN(CCOC)C(=O)c1c[nH]c2ccc(S(=O)(=O)N(C)c3ccc(F)cc3)cc2c1=O	2.3*	10%	18	i	1	1
COC(=O)c1c(C(=O)OC)c2ccncn2c1Cl	1.7	24%	17	+	1.1	10
COC(=O)C1=C2SC(C)C(=O)N2C(N)=C(C#N)C1c1ccc(OC)c(OC)c1 (configuration not stated)	0.84	2%	5	i	1.1	0
COc1ccc(NC(=O)C2CCCCN2CC(=O)OCc2ccccc2)cc1OC (configuration not stated)	1	6%	17	i	1	0
